Assay results taken from PubChem BioAssay (NCI).
Compounds without any hit were thinned out: in the full panel of roughly 83,000, 20% have a hit.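 In brief: 96-well plates, 48 h treatment, single concentration, percent growth endpoint.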 Active and inactive are the calls of the source. The calls were made as follows: active = growth percent below 10; inactive = the rest.

Columns and labels:
Assay in all cases: NCI-60 one-dose screen, 48 h (100 = growth as untreated, 0 = no growth, -100 = all killed)
Settings in all cases: 10 µM
RPMI-8226 leukemia = test system: RPMI-8226 leukemia
OVCAR-8 ovarian = test system: OVCAR-8 ovarian
OVCAR-5 ovarian = test system: OVCAR-5 ovarian
OVCAR-4 ovarian = test system: OVCAR-4 ovarian
SK-OV-3 ovarian = test system: SK-OV-3 ovarian
IGROV1 ovarian = test system: IGROV1 ovarian
OVCAR-3 ovarian = test system: OVCAR-3 ovarian
HS 578T breast = test system: HS 578T breast
NCI/ADR-RES ovarian = test system: NCI/ADR-RES ovarian
T-47D breast = test system: T-47D breast
BT-549 breast = test system: BT-549 breast
MDA-MB-435 melanoma = test system: MDA-MB-435 melanoma
SW-620 colon = test system: SW-620 colon
MCF7 breast = test system: MCF7 breast
HCT-116 colon = test system: HCT-116 colon
HCC-2998 colon = test system: HCC-2998 colon
KM12 colon = test system: KM12 colon

Measured: growth

O=C(Nc1cccc(-n2cc(-c3ccncc3)c(-c3ccc(O)c(Cl)c3)n2)c1)c1cc(C(F)(F)F)cc(C(F)(F)F)c1
inactive: RPMI-8226 leukemia 28.8% | OVCAR-8 ovarian 42.9% | OVCAR-5 ovarian 75% | OVCAR-4 ovarian 53.9% | SK-OV-3 ovarian 87.7% | IGROV1 ovarian 71.8% | OVCAR-3 ovarian 35.7% | HS 578T breast 60.2% | NCI/ADR-RES ovarian 58.5% | T-47D breast 25.6% | BT-549 breast 79.7% | MDA-MB-435 melanoma 52% | SW-620 colon 67.7% | MCF7 breast 27.3% | HCT-116 colon 44.1% | HCC-2998 colon 33.3% | KM12 colon 27.1%

Clc1ccc(Nc2ccnc(NCCNc3ccnc4cc(Cl)ccc34)n2)cc1
inactive: OVCAR-8 ovarian 16.9% | OVCAR-5 ovarian 61.4% | OVCAR-4 ovarian 24.9% | SK-OV-3 ovarian 60% | OVCAR-3 ovarian 57.8% | NCI/ADR-RES ovarian 44.8% | BT-549 breast 40.8%
active: RPMI-8226 leukemia -48.9% | IGROV1 ovarian -8.25% | HS 578T breast -25% | T-47D breast -60.2% | MDA-MB-435 melanoma -90% | SW-620 colon -10.5% | MCF7 breast -74.6% | HCT-116 colon -71.3% | HCC-2998 colon -89%

COc1ccc(-c2nnc(-c3c(-c4ccccc4)nc4ncccn34)o2)cc1OC
inactive: RPMI-8226 leukemia 94.8% | OVCAR-8 ovarian 99% | OVCAR-5 ovarian 91.7% | OVCAR-4 ovarian 93.1% | SK-OV-3 ovarian 95.9% | IGROV1 ovarian 98.5% | OVCAR-3 ovarian 108% | HS 578T breast 98.3% | NCI/ADR-RES ovarian 101% | T-47D breast 87.2% | BT-549 breast 88.6% | MDA-MB-435 melanoma 117% | SW-620 colon 109% | MCF7 breast 102% | HCT-116 colon 103% | HCC-2998 colon 106% | KM12 colon 100%

COc1cc(-c2cc(C(=O)N3CCN(C(=O)c4ccccc4NCc4ccco4)CC3)nc3cc(-c4ccccc4)nn23)cc(OC)c1OC
inactive: RPMI-8226 leukemia 21.3% | OVCAR-8 ovarian 39.5% | OVCAR-5 ovarian 64.1% | OVCAR-4 ovarian 68.6% | SK-OV-3 ovarian 27.3% | IGROV1 ovarian 23% | HS 578T breast 36.5% | T-47D breast 50.9% | BT-549 breast 35.6% | SW-620 colon 14.2% | MCF7 breast 16.3% | HCT-116 colon 20% | HCC-2998 colon 66.3% | KM12 colon 13.1%
active: OVCAR-3 ovarian -37.8% | NCI/ADR-RES ovarian 6.24% | MDA-MB-435 melanoma -34.6%

NC(=S)N=Nc1c(O)c2ccccc2c2ccccc12
inactive: RPMI-8226 leukemia 58.7% | OVCAR-8 ovarian 36% | OVCAR-5 ovarian 107% | OVCAR-4 ovarian 73.6% | SK-OV-3 ovarian 92.3% | IGROV1 ovarian 68.9% | OVCAR-3 ovarian 29.9% | HS 578T breast 62% | NCI/ADR-RES ovarian 27.1% | T-47D breast 68.3% | BT-549 breast 49.5% | SW-620 colon 47% | MCF7 breast 24.5% | HCT-116 colon 32% | HCC-2998 colon 98.6% | KM12 colon 92%
active: MDA-MB-435 melanoma -85.5%

COc1ccc(C(=O)/C=C/c2cc(-c3cc(OC)c(OC)c(OC)c3)n[nH]2)cc1
active: RPMI-8226 leukemia -38.8% | SW-620 colon -37.6% | HCT-116 colon -76.3% | KM12 colon -60.1%
inactive: OVCAR-8 ovarian 16.1% | OVCAR-5 ovarian 47.8% | OVCAR-4 ovarian 45.6% | SK-OV-3 ovarian 25.7% | IGROV1 ovarian 43.2% | OVCAR-3 ovarian 11.1% | HS 578T breast 71.3% | NCI/ADR-RES ovarian 25.9% | T-47D breast 13.6% | BT-549 breast 14.4% | MDA-MB-435 melanoma 15.6% | MCF7 breast 16.5% | HCC-2998 colon 91.3%

COc1ccc(Cn2c(C(N)=O)cc3c2-c2nc(N)ncc2CCC3)cc1
inactive: RPMI-8226 leukemia 85.5% | OVCAR-8 ovarian 98.6% | OVCAR-5 ovarian 87.7% | OVCAR-4 ovarian 99.7% | SK-OV-3 ovarian 104% | IGROV1 ovarian 101% | OVCAR-3 ovarian 107% | HS 578T breast 91.3% | NCI/ADR-RES ovarian 110% | T-47D breast 104% | BT-549 breast 109% | MDA-MB-435 melanoma 97.2% | SW-620 colon 91.3% | MCF7 breast 92.7% | HCT-116 colon 101% | HCC-2998 colon 104% | KM12 colon 97.5%

COc1cc2cc3c(nc2cc1OC)CCN3Cc1ccc(NC(=O)Nc2ccc(F)cc2F)cc1
inactive: RPMI-8226 leukemia 66% | OVCAR-8 ovarian 79.7% | OVCAR-5 ovarian 105% | OVCAR-4 ovarian 61.2% | SK-OV-3 ovarian 84% | IGROV1 ovarian 89.8% | OVCAR-3 ovarian 84.1% | HS 578T breast 99.7% | NCI/ADR-RES ovarian 73% | T-47D breast 52.1% | BT-549 breast 76.7% | MDA-MB-435 melanoma 89% | SW-620 colon 100% | MCF7 breast 81.3% | HCT-116 colon 81.3% | HCC-2998 colon 85.1% | KM12 colon 87.2%
